{
  "source": "PubChem BioAssay (Tox21)",
  "note": "Results filed as inconclusive are left out. Where a call stands in place of a potency, no number is given. Calls of active or inactive are those of the source. Calls follow the shape of the dose curve; as a rule, active = well fitted curve in the direction sought with a large enough effect in the repeat runs; inconclusive = weak or mixed curves; inactive = no such curve, though single readings can be large; an effect the other way counts as inactive or inconclusive.",
  "data": [
    {"test": "qHTS assay to identify small molecule antagonists of the retinoic acid receptor (RAR) signaling pathway (AID 1159552; also: nearly all actives have a fitted effect of over 50% in size)", "conditions": "C3RL4 RARE luciferase reporter, retinol-stimulated, 6 h; series mostly up to 92.4 µM", "method_in_brief": "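RARE-luc C3RL4 cells; cpds + 1 uM (final) retinol, 6 hr, 37 C/5% CO2; luciferase reagent, 30 min RT, luminescence readout. Inhibitors of retinol-driven signal scored.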", "values": [
      {"compound": "CCC(C)(CC)c1cc(NC(=O)c2c(OC)cccc2OC)on1", "Potency": "inactive"},
      {"compound": "CC(Oc1ccc(Cl)cc1Cl)C(=O)O", "note": "(stereo not given)", "Potency": "inactive"},
      {"compound": "CCCCN(CC)C(=O)SCCC", "Potency": "inactive"},
      {"compound": "CCNc1nc(NC(C)(C)C)nc(SC)n1", "Potency": "inactive"},
      {"compound": "NCCc1ccc(O)cc1", "Potency": "inactive"},
      {"compound": "CCOC(=O)c1ccccc1C(=O)OCC", "Potency": "inactive"},
      {"compound": "COC(=O)c1ccccc1C(=O)OC", "Potency": "inactive"},
      {"compound": "CCCC1COC(Cn2cncn2)(c2ccc(Cl)cc2Cl)O1", "note": "(stereo not given)", "Potency": "inactive"},
      {"compound": "C1CN2CCN1CC2", "Potency": "inactive"},
      {"compound": "CCOP(=S)(OCC)Oc1cnc2ccccc2n1", "Potency": "inactive"},
      {"compound": "Cc1ccc([N+](=O)[O-])cc1C", "Potency": "inactive"},
      {"compound": "CC(C)=C[C@@H]1[C@@H](C(=O)OCc2coc(Cc3ccccc3)c2)C1(C)C", "Potency": "inactive"}
    ]},
    {"test": "qHTS assay to identify small molecule agonists of the retinoic acid receptor (RAR) signaling pathway (AID 1159553)", "conditions": "C3RL4 RARE luciferase reporter, agonist, 6 h; activation: at 73.3 µM (top of the series) unless noted", "method_in_brief": "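Reporter readout comes from luciferase under RARE control in C3RL4 cells; compound exposure lasts 6 hr at 37 C in 5% CO2, and luminescence is recorded following a 30 min room-temperature incubation with reagent.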", "values": [
      {"compound": "CCCCN(CC)C(=O)SCCC", "Potency": "inactive"},
      {"compound": "CCNc1nc(NC(C)(C)C)nc(SC)n1", "Potency": "inactive"},
      {"compound": "COC(=O)c1ccccc1C(=O)OC", "Potency": "inactive"},
      {"compound": "CCCC1COC(Cn2cncn2)(c2ccc(Cl)cc2Cl)O1", "note": "(stereo not given)", "Potency": "inactive"},
      {"compound": "C1CN2CCN1CC2", "Potency": "inactive"},
      {"compound": "CCOP(=S)(OCC)Oc1cnc2ccccc2n1", "Potency": "inactive"},
      {"compound": "Cc1ccc([N+](=O)[O-])cc1C", "Potency": "inactive"},
      {"compound": "CC(C)=C[C@@H]1[C@@H](C(=O)OCc2coc(Cc3ccccc3)c2)C1(C)C", "Potency": "inactive"}
    ]}
  ]
}
